Results on eight compounds are retold here after ChEMBL document CHEMBL1961873, “Compounds: GSK PKIS; Assays: Nanosyn kinase panel” (2012).

Molecules are shown by their SMILES. “And” between values parts separate entries of the source, which are not always exact repeats. Equal values may be shown once.

The target of assay [1] is MAP/microtubule affinity-regulating kinase 3 (Homo sapiens) (UniProt P27448). The settings on record: at 1 µM.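 Also: reported values are averaged percent inhibition of MARK3.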
For assay [2], the target named is T1, MAP/microtubule affinity-regulating kinase 4 (Homo sapiens) (UniProt Q96L34).
T1 sequence (whole entry): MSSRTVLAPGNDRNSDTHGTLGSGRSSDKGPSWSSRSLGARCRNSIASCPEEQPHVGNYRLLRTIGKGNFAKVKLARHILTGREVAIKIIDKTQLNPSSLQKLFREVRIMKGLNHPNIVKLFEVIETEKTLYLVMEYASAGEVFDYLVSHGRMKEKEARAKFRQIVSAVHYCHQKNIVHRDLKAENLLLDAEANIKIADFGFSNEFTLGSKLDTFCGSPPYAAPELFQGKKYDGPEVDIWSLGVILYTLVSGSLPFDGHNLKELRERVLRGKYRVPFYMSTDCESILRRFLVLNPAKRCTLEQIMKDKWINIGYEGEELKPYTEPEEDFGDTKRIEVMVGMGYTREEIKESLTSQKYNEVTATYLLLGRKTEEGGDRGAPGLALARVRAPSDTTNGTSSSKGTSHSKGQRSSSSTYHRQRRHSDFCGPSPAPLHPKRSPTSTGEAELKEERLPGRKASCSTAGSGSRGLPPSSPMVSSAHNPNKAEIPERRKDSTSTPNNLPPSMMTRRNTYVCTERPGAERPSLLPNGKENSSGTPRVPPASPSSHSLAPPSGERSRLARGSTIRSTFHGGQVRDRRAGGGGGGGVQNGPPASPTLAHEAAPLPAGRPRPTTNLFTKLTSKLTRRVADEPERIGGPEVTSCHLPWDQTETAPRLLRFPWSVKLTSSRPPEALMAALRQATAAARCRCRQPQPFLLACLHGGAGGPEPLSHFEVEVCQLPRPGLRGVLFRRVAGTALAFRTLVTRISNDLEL
The following applies: at 0.1 µM.

The target of assay [3] is T1, MAP/microtubule affinity-regulating kinase 4 (Homo sapiens). The settings on record: at 1 µM.
Assay [4] deals with Maternal embryonic leucine zipper kinase (Homo sapiens) (UniProt Q14680). The following applies: at 0.1 µM.
Assay [5] shares this target. The settings on record: at 1 µM.
Assay [6] deals with MAP kinase-interacting serine/threonine-protein kinase 1 (Homo sapiens) (UniProt Q9BUB5). The following applies: at 0.1 µM.
Assay [7] shares this target. The settings on record: at 1 µM.
Assay [8] concerns the target MAP kinase-interacting serine/threonine-protein kinase 2 (Homo sapiens) (UniProt Q9HBH9). The settings on record: at 0.1 µM.
The target is the same in assay [9]. The following applies: at 1 µM.
Assay [10] deals with Serine/threonine-protein kinase MARK2 (Homo sapiens) (UniProt Q7KZI7). The settings on record: at 0.1 µM.
For assay [11] the target is unchanged. The following applies: at 1 µM.
For assay [12], the target named is PAS domain-containing serine/threonine-protein kinase (Homo sapiens) (UniProt Q96RG2). The following applies: at 0.1 µM.
Assay [13] has the same target. The following applies: at 1 µM.
Assay [14] has as its target Phosphorylase b kinase gamma catalytic chain, skeletal muscle/heart isoform (Homo sapiens) (UniProt Q16816). The settings on record: at 0.1 µM.
The target is the same in assay [15]. The settings on record: at 1 µM.
The target of assay [16] is T2, Phosphorylase b kinase gamma catalytic chain, liver/testis isoform (Homo sapiens) (UniProt P15735).
T2 sequence (whole entry): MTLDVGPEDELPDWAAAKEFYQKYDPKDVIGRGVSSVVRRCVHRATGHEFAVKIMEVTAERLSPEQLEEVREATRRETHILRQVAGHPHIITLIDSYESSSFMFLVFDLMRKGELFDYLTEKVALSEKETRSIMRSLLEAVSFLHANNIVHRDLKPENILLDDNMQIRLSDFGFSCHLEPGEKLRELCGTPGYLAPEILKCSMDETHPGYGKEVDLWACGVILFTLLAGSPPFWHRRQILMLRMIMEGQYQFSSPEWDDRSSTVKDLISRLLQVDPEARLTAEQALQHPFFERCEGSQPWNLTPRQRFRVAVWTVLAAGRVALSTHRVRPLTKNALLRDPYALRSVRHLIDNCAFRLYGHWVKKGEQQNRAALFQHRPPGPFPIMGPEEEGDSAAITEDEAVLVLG
The following applies: at 0.1 µM.

The target of assay [17] is T2, Phosphorylase b kinase gamma catalytic chain, liver/testis isoform (Homo sapiens). The following applies: at 1 µM.
Assay [18] deals with Serine/threonine-protein kinase pim-1 (Homo sapiens) (UniProt P11309). The following applies: at 0.1 µM.
For assay [19] the target is unchanged. The settings on record: at 1 µM.
Assay [20] concerns the target Serine/threonine-protein kinase pim-2 (Homo sapiens) (UniProt Q9P1W9). The following applies: at 0.1 µM.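 Also: reported value is the mean percent inhibition of PIM2, measured in the GSK PKIS kinase inhibitor set screen.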

Chain of MAP kinase-interacting serine/threonine-protein kinase 1 (Homo sapiens) (Q9BUB5 whole entry, looked up): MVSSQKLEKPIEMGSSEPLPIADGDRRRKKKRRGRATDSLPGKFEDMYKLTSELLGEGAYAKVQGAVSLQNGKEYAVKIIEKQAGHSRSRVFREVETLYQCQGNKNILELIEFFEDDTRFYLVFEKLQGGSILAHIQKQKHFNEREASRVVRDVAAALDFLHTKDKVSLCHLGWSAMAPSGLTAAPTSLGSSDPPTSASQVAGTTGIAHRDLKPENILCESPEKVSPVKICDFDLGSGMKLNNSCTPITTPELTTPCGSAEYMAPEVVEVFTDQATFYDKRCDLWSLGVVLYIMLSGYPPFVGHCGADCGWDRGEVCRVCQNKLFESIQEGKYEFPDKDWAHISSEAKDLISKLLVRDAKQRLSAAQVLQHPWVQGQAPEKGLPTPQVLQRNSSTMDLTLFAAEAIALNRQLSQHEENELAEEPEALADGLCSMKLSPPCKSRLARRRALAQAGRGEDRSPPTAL
Chain of MAP kinase-interacting serine/threonine-protein kinase 2 (Homo sapiens) (Q9HBH9 whole entry, looked up): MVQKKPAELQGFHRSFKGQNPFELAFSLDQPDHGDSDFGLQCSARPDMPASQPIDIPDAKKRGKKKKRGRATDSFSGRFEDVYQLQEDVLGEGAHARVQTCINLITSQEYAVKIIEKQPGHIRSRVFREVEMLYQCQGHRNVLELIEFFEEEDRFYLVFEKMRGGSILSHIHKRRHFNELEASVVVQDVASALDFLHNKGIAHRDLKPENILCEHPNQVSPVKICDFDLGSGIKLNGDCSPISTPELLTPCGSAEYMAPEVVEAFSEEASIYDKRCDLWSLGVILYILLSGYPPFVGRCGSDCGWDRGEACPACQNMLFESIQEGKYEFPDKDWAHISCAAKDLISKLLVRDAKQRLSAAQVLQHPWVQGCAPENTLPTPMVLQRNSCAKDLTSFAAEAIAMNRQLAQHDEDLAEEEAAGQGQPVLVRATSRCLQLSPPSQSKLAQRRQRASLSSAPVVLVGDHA
Chain of Serine/threonine-protein kinase pim-1 (Homo sapiens) (P11309 whole entry, looked up): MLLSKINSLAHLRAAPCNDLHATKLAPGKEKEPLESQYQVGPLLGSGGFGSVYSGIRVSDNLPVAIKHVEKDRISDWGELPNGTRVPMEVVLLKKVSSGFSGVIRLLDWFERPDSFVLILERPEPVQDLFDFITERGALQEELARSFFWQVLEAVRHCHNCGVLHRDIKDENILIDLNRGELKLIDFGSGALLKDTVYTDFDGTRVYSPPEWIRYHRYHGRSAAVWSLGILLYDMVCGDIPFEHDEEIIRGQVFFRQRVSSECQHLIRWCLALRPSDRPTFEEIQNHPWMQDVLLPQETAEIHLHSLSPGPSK
Chain of Phosphorylase b kinase gamma catalytic chain, skeletal muscle/heart isoform (Homo sapiens) (Q16816 whole entry, looked up, canonical isoform): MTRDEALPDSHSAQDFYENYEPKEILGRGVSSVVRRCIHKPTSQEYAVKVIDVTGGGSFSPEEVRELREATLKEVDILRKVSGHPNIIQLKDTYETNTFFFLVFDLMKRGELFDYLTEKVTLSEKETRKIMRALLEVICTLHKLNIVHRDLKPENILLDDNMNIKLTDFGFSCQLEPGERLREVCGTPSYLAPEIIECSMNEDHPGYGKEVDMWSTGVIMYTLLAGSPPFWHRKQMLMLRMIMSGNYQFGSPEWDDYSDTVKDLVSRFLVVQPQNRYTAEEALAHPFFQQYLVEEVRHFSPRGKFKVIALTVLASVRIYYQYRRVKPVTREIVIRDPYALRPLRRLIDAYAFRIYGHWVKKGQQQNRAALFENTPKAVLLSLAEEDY
Chain of Serine/threonine-protein kinase MARK2 (Homo sapiens) (Q7KZI7 whole entry): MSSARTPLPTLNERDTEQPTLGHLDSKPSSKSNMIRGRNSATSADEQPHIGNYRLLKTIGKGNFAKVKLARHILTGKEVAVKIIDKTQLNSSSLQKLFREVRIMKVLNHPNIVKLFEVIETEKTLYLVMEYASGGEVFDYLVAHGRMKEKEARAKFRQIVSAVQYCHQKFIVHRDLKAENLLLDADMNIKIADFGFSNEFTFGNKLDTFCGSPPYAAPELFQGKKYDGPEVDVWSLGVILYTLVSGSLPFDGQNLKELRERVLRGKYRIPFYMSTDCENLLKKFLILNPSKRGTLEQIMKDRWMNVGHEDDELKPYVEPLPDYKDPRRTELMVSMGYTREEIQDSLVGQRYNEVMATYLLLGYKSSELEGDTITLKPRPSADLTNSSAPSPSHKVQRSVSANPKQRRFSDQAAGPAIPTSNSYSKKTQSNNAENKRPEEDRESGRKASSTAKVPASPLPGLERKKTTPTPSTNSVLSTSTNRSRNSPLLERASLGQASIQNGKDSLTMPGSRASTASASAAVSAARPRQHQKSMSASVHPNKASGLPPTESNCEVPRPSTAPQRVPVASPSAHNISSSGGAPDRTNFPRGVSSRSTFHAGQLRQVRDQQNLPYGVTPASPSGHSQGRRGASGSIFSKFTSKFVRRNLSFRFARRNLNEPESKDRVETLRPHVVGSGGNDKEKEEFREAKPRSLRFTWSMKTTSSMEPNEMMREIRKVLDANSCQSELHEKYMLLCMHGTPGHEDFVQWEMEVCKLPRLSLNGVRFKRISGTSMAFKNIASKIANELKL
Chain of Maternal embryonic leucine zipper kinase (Homo sapiens) (Q14680 whole entry, looked up): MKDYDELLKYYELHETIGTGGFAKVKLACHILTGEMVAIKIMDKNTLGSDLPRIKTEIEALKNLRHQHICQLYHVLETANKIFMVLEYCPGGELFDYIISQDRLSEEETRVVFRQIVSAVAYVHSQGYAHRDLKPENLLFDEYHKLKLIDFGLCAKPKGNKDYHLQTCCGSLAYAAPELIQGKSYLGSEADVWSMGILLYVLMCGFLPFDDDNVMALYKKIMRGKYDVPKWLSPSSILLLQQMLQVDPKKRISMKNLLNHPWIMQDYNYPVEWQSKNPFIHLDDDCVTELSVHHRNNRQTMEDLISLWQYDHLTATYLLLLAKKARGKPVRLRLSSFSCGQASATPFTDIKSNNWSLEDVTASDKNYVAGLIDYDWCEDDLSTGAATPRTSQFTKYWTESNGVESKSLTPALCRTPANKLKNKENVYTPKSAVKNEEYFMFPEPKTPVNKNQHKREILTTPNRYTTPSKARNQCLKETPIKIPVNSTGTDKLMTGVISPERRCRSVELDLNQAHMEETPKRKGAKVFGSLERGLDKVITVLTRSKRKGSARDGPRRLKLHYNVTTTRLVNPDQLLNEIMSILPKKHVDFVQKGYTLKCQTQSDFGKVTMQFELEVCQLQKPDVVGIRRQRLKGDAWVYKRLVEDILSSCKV
Chain of Serine/threonine-protein kinase pim-2 (Homo sapiens) (Q9P1W9 whole entry, looked up): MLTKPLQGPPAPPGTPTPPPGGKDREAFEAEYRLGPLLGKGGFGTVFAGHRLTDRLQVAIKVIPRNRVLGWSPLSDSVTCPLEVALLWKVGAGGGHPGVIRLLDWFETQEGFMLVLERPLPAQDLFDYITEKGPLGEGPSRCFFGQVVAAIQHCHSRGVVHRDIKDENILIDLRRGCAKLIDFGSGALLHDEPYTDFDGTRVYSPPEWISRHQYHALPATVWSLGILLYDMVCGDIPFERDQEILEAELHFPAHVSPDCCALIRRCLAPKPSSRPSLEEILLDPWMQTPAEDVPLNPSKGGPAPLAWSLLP
Chain of MAP/microtubule affinity-regulating kinase 3 (Homo sapiens) (P27448 whole entry, looked up): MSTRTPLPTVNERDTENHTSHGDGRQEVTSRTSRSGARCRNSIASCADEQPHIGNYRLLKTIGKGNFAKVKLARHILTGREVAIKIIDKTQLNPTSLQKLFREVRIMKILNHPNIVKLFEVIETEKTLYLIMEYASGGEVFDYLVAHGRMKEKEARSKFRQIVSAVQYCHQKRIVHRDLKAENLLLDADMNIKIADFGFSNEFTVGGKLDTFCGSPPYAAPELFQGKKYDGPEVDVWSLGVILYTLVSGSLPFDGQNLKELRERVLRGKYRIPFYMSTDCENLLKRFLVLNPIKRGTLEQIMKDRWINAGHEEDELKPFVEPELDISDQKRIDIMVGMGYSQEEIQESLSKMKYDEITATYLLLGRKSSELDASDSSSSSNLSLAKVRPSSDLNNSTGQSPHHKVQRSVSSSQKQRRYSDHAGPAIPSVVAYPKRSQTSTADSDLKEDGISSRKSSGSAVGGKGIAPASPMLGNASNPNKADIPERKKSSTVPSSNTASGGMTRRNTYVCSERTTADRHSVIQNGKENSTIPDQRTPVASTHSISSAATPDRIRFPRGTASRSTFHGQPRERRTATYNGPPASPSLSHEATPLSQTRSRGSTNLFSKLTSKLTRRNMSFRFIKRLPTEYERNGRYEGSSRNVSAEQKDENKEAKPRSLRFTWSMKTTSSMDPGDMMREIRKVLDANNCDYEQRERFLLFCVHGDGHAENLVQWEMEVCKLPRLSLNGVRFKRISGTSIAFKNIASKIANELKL

The term inhibition denotes the relative decrease from the control value, in per cent. As for `COc1cc2c(cc1Nc1nc(Nc3cccc(F)c3C(N)=O)c3cc[nH]c3n1)N(C(=O)CN1CCN(C(C)C)CC1)CC2`, the inhibition is 3.29% in [1]; 0.59% in [2]; 2.06% in [3]; 2.86% in assay [4]; 18.4% in assay [5]; 1.4% in assay [6]. The inhibition in [7] is 1.42%; in [8], 1.33%; in assay [9], 4.51%; in [10], 0.26%; in assay [11], 3.63%; in [12], -0.77%. The inhibition in [13] is -0.72%; in assay [14], 0.29%; in [15] it was 9.54%; in [16], 3.29%; in assay [17] it was 5.63%; in [18] it was 1.43%. The inhibition in assay [19] was 0.21%; in assay [20], -0.02%.

As for `CN1CCC(n2cnc(-c3ccc(F)cc3)c2-c2ccnc(NCCO)n2)CC1`, the inhibition in assay [1] worked out at 6.04%; in [2], 0.86%; in assay [3] it was 2.05%; in assay [4], 2.15%; in assay [5] it was 5.49%; in assay [6] it was 4.71%. Also, the inhibition in assay [7] is 15.9%; in assay [8], 2.63%; in [9], 8.42%; in assay [10], -0.26%; in assay [11], -0.08%; in assay [12], 0.82%. The inhibition in [13] was 0.93%; in assay [14] it was 2.34%; in [15] it was 5.88%; in assay [16], 4.56%; in assay [17], 7.31%; in assay [18] it was 0.34%. Further, the inhibition in assay [19] amounted to 1.55%; in [20], 0.95%.

Take `Nc1ncnc2occ(-c3ccc(NC(=O)Nc4cc(C(F)(F)F)ccc4F)cc3)c12`: the inhibition in assay [1] was 2.97% and -0.26%; in [2], 0.43% and 1.7%; in assay [3], 2.95% and 1.13%; in [4], -6.51% and -4.36%; in assay [6], 6.91% and 2.48%; in assay [7] it was 30% and 16.5%. For the same compound, the inhibition in assay [8] is 7.71% and 2.55%; in assay [9] it was 40.3% and 28.8%; in assay [10], -0.86% and -0.02%; in assay [11] it was 2.65% and 0.89%; in assay [12], 0.79% and 0.18%; in assay [13], 0.2% and -0.5%. For the same compound, the inhibition in assay [14] is 0.08% and -0.25%; in assay [15], 4.52% and 6.47%; in [16], 2.69% and -2.51%; in assay [17], -1.12% and -5.1%; in assay [18], 0.97% and 0.53%; in [19] it was 1.19% and 2.46%. Moreover, in assay [20], the inhibition was 0.22% and 0.7%.

For the compound `COc1cc(Nc2ncc(-c3ccccc3)o2)cc(OC)c1`, the inhibition came to 2.48% in assay [1]; 1.86% in assay [2]; 3.56% in assay [3]; 4.58% in [4]; 5.97% in [5]; 3.84% in [6]. Moreover, the inhibition is 10.8% in assay [7]; 1.3% in assay [8]; 12.4% in [9]; -1.15% in assay [10]; 2.52% in [11]; -1.02% in assay [12]. Moreover, the inhibition in assay [13] is -0.79%; in [14] it was 5.83%; in assay [15], 14.1%; in assay [16], 4.54%; in assay [17], 5.45%; in [18] it was 1.14%. In addition, the inhibition in assay [19] is 1.63%; in assay [20] it was 0.58%.

For the compound `CNC(=O)c1cncc(/C=C/c2ccccc2C)c1`, the inhibition is 6.03% in [1]; 1.26% in assay [2]; 3.49% in assay [3]; 1.3% in [4]; 4.29% in assay [5]; 4.95% in [6]. For the same compound, the inhibition in [7] came to 29.4%; in [8], 2.12%; in assay [9] it was 14.9%; in [10], 1.19%; in [11], 0.45%; in assay [12], 0.44%. Also, the inhibition was 0.95% in [13]; 4.3% in [14]; 7.61% in [15]; 6.36% in assay [16]; 7.42% in [17]; 0.05% in assay [18]. Further, the inhibition in [19] was determined as 2.22%; in assay [20], 0.15%.

Consider `Cc1nnc(-c2cccc(-c3ccc(C(=O)NCC4CC4)cc3)c2)o1`, for which the inhibition in assay [1] was determined as 7.47%; in [2] it was 1.79%; in assay [3] it was 2.85%; in assay [4], 0.44%; in [5], 6.34%; in [6], 4.66%. Moreover, the inhibition in assay [7] was 6.32%; in assay [8], 2.35%; in assay [9], 6.05%; in assay [10], 0.64%; in assay [11] it was 1.69%; in [12] it was 0.89%. Moreover, the inhibition in assay [13] was 0.76%; in assay [14] it was 3.57%; in assay [15], 5.91%; in assay [16], 7.39%; in [17] it was 7.38%; in assay [18], -0.37%. Moreover, the inhibition in assay [19] turned out to be 1.97%; in [20], 0.91%.

For the compound `CC1(C)CC(n2cnc(-c3ccc(F)cc3)c2-c2ccnc(N)n2)CC(C)(C)N1`, the inhibition in assay [1] worked out at 1.48%; in assay [2] it was 1.1%; in assay [3], 1.23%; in [4], 2.12%; in [5], 3.51%; in assay [6] it was 1.11%. The inhibition in [7] is 2.81%; in [8], 0.35%; in assay [9] it was 0.79%; in assay [10] it was 0.16%; in assay [11], 0.44%; in assay [12], -1.3%. For the same compound, the inhibition in assay [13] was -0.73%; in [14] it was 3.51%; in assay [15], 2.36%; in [16], -0.42%; in assay [17] it was -1.13%; in [18], 0.93%. The inhibition in [19] came out at 1.49%; in assay [20] it was 0.4%.

On to `OCCCNc1nccc(-c2c(-c3ccc(F)cc3)nn3cc(C(F)(F)F)ccc23)n1`, for which the inhibition in assay [1] was 3.84%; in assay [2], 0.24%; in assay [3], 2.09%; in [4], 0.52%; in assay [5], 2.27%; in [6], 2.61%. Further, the inhibition was 6.2% in [7]; 2.75% in assay [8]; 3.6% in assay [9]; -1.06% in assay [10]; 1.92% in assay [11]; -0.08% in assay [12]. Besides, the inhibition in [13] is -2.07%; in [14], 2.26%; in assay [15] it was 5.59%; in [16], 2.88%; in assay [17] it was -0.79%; in assay [18], 0.12%. Besides, the inhibition in [19] was 1.6%; in assay [20], 0.32%.
